# Experiments:
# [1] = target: Protein kinase C gamma type (Homo sapiens) (UniProt P05129); conditions: at 1 µM;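 further: each value is an averaged percent inhibition of the enzyme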
# [2] = target: T1, Protein kinase C iota type (Homo sapiens) (UniProt P41743); conditions: at 0.1 µM
# T1 sequence (whole entry): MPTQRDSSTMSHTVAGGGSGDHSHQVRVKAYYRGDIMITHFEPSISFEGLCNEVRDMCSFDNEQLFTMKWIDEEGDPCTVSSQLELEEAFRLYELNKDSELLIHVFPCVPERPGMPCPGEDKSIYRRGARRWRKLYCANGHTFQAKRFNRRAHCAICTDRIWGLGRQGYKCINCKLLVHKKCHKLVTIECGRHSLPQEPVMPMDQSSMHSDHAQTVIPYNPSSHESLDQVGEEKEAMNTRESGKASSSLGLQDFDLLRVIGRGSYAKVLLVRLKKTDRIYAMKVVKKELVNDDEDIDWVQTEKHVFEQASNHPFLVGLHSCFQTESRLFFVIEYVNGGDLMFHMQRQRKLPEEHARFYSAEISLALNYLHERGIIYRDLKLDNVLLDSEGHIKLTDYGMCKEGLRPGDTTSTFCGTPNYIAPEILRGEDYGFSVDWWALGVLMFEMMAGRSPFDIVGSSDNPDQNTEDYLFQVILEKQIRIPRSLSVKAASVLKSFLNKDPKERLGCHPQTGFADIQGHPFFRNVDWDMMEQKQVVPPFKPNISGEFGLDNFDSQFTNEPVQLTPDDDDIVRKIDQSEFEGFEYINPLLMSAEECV
# [3] = target: T1, Protein kinase C iota type (Homo sapiens); conditions: at 1 µM
# [4] = target: Protein kinase C theta type (Homo sapiens) (UniProt Q04759); conditions: at 0.1 µM
# Chain of Protein kinase C theta type (Homo sapiens) (Q04759 whole entry, looked up): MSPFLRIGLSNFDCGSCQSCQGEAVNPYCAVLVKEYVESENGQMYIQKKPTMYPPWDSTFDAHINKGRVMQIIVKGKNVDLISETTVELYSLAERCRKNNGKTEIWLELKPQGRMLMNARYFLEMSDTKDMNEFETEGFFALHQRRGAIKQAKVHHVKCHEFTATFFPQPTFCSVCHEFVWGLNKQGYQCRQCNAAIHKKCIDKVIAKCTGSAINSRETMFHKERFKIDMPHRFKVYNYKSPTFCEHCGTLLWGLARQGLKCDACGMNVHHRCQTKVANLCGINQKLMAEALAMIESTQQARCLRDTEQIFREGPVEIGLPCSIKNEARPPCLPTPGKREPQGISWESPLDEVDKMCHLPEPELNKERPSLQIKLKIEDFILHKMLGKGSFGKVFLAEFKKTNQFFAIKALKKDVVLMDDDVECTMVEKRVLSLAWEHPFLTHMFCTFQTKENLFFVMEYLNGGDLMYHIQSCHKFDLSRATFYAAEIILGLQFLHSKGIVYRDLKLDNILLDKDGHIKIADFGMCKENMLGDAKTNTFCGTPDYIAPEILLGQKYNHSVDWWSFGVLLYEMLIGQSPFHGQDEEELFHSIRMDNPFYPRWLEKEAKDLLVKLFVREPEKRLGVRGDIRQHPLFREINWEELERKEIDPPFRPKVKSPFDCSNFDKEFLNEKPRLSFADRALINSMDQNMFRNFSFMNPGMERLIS
# [5] = target: Protein kinase C theta type (Homo sapiens) (UniProt Q04759); conditions: at 1 µM
# [6] = target: Protein kinase C beta type (Homo sapiens) (UniProt P05771); conditions: at 0.1 µM
# Chain of Protein kinase C beta type (Homo sapiens) (P05771 2-671 limits assumed): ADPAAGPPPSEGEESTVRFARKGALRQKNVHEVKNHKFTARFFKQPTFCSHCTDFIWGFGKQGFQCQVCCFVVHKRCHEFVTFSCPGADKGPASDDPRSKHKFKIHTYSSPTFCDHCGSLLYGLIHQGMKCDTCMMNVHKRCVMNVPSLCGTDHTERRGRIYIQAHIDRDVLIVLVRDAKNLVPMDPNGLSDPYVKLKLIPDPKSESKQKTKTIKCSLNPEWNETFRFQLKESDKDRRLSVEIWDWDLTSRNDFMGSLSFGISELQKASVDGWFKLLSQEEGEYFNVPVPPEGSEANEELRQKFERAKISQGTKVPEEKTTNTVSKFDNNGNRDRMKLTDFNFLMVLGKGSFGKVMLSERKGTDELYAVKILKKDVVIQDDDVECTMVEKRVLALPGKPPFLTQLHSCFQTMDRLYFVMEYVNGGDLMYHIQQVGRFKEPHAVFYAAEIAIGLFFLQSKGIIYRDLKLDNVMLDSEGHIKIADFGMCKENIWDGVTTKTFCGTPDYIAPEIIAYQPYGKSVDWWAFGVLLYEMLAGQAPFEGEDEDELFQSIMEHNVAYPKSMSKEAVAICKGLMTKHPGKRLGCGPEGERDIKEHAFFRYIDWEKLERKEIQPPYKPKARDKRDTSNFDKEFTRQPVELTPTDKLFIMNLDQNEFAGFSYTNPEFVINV
# [7] = target: Protein kinase C beta type (Homo sapiens) (UniProt P05771); conditions: at 1 µM
# [8] = target: T2, Serine/threonine-protein kinase D1 (Homo sapiens) (UniProt Q15139); conditions: at 0.1 µM
# T2 sequence (whole entry): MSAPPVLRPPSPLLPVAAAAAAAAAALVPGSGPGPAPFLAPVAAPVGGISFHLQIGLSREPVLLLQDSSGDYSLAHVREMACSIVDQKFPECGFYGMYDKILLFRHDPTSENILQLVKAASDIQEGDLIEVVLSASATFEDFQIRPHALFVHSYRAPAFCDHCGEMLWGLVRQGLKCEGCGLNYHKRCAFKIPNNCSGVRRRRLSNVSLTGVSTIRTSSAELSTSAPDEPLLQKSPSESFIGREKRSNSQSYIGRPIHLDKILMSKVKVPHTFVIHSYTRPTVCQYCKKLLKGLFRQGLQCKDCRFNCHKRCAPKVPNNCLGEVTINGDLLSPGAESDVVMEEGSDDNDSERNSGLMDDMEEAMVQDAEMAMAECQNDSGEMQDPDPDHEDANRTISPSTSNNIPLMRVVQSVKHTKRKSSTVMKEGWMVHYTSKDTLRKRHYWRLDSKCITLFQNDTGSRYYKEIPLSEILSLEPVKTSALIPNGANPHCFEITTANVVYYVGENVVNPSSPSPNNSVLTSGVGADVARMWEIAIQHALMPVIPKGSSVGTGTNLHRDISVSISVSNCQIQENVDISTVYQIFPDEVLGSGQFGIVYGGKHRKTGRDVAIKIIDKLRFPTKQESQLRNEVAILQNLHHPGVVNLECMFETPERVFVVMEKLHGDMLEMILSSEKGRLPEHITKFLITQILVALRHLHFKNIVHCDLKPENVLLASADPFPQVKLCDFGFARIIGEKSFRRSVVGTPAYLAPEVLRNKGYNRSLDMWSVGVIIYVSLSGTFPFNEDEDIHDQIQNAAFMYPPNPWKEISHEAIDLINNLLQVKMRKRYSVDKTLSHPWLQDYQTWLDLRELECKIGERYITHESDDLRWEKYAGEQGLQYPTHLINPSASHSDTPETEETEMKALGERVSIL
# [9] = target: T2, Serine/threonine-protein kinase D1 (Homo sapiens); conditions: at 1 µM
# [10] = target: T3, Serine/threonine-protein kinase D2 (Homo sapiens) (UniProt Q9BZL6); conditions: at 0.1 µM
# T3 sequence (whole entry): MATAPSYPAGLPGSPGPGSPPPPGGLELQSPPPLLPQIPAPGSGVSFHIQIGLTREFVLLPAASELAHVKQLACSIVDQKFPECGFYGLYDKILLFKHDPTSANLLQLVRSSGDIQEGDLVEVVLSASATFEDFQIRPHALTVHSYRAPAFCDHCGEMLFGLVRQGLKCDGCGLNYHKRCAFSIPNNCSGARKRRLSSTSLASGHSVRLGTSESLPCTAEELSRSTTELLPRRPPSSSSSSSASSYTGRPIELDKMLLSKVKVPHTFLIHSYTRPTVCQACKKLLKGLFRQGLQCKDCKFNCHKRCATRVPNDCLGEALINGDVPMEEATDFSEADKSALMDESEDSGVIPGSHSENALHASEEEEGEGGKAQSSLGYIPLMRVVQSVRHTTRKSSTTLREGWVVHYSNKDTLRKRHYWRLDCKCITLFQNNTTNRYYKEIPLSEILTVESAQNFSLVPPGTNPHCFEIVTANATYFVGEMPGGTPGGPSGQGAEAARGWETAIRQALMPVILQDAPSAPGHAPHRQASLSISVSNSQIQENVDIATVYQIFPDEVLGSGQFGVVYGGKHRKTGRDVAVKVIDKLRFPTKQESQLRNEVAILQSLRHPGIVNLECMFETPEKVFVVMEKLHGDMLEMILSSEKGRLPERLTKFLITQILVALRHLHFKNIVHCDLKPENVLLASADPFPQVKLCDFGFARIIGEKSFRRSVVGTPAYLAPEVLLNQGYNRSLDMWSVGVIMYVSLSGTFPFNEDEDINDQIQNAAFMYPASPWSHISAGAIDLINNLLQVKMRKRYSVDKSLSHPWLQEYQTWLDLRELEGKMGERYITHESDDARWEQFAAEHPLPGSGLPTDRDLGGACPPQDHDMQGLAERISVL
# [11] = target: T3, Serine/threonine-protein kinase D2 (Homo sapiens); conditions: at 1 µM
# [12] = target: T4, Serine/threonine-protein kinase D3 (Homo sapiens) (UniProt O94806); conditions: at 0.1 µM
# T4 sequence (whole entry): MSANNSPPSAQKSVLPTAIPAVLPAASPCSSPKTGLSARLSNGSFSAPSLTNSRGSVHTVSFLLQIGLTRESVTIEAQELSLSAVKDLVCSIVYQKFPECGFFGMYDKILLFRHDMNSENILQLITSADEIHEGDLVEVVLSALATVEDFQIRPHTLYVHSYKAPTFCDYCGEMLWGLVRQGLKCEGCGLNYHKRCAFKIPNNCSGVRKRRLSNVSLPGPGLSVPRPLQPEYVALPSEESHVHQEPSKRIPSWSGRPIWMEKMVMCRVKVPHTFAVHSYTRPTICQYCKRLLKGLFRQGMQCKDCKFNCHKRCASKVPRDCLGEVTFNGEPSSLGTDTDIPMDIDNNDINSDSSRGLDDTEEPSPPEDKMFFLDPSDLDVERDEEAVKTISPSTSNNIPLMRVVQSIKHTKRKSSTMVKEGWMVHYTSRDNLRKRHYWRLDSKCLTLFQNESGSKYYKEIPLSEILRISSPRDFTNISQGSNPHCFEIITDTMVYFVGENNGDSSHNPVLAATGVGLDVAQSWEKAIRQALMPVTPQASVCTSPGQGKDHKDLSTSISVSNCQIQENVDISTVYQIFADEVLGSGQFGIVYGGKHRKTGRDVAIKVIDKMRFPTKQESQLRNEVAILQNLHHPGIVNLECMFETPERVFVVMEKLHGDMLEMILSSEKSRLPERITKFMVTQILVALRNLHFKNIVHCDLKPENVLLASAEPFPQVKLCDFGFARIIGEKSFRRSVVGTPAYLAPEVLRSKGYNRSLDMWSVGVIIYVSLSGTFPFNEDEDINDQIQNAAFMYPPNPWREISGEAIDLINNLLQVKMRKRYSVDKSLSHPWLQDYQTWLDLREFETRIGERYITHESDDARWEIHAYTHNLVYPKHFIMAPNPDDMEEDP
# [13] = target: T4, Serine/threonine-protein kinase D3 (Homo sapiens); conditions: at 1 µM
# [14] = target: T5, cGMP-dependent protein kinase 1 (Homo sapiens) (UniProt Q13976); conditions: at 0.1 µM
# T5 sequence (whole entry): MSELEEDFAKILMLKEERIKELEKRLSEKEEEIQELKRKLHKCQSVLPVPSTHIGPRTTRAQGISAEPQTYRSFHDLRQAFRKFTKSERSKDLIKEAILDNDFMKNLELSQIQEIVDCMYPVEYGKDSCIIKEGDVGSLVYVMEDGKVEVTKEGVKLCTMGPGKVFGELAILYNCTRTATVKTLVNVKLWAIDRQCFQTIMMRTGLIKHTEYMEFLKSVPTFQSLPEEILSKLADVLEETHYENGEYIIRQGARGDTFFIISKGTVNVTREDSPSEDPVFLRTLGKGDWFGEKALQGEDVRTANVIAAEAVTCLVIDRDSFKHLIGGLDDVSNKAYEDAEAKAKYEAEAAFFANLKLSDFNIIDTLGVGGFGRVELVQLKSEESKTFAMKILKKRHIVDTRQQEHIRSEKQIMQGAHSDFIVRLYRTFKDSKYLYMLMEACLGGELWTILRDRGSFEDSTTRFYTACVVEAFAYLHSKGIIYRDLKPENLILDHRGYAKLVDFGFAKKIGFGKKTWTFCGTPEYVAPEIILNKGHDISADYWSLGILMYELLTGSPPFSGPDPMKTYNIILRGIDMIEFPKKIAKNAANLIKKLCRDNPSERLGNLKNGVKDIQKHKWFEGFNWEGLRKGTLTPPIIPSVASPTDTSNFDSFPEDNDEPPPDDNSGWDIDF
# [15] = target: T5, cGMP-dependent protein kinase 1 (Homo sapiens); conditions: at 1 µM
# [16] = target: T6, cGMP-dependent protein kinase 2 (Homo sapiens) (UniProt Q13237); conditions: at 0.1 µM
# T6 sequence (whole entry): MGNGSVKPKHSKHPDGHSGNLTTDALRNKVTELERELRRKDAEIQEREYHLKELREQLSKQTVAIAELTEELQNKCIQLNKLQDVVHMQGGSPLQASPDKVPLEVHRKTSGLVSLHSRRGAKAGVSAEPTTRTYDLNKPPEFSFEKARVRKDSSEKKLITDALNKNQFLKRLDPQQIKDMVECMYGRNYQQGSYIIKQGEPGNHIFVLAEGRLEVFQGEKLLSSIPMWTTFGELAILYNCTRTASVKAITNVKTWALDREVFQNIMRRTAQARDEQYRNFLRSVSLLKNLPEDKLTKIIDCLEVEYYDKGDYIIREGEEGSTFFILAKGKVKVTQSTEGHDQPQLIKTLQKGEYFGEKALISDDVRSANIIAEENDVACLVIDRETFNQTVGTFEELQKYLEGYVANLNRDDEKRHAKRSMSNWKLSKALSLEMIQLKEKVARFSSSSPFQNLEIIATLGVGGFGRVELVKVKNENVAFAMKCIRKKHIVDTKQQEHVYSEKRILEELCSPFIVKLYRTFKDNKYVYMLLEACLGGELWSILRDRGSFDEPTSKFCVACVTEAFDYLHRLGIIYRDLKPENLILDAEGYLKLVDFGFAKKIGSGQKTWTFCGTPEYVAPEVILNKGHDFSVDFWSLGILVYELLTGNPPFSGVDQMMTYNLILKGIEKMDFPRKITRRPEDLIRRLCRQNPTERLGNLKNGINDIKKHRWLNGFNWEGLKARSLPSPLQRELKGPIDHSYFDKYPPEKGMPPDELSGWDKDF
# [17] = target: T6, cGMP-dependent protein kinase 2 (Homo sapiens); conditions: at 1 µM
# [18] = target: T7, cAMP-dependent protein kinase catalytic subunit PRKX (Homo sapiens) (UniProt P51817); conditions: at 0.1 µM
# T7 sequence (whole entry): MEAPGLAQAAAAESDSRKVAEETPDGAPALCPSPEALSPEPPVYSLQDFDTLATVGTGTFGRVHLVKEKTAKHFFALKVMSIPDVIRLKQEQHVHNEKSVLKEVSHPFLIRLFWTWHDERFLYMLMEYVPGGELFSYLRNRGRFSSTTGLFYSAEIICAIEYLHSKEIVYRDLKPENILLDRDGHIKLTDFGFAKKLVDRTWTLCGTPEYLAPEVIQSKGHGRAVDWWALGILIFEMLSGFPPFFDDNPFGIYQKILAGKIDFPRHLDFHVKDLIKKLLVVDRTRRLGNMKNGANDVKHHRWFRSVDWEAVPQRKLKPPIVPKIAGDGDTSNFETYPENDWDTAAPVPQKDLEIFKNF
# [19] = target: T7, cAMP-dependent protein kinase catalytic subunit PRKX (Homo sapiens); conditions: at 1 µM
# [20] = target: Rho-associated protein kinase 1 (Homo sapiens) (UniProt Q13464); conditions: at 0.1 µM;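 further: values are mean percent inhibition of ROCK1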
# Chain of Rho-associated protein kinase 1 (Homo sapiens) (Q13464 2-1354 limits assumed): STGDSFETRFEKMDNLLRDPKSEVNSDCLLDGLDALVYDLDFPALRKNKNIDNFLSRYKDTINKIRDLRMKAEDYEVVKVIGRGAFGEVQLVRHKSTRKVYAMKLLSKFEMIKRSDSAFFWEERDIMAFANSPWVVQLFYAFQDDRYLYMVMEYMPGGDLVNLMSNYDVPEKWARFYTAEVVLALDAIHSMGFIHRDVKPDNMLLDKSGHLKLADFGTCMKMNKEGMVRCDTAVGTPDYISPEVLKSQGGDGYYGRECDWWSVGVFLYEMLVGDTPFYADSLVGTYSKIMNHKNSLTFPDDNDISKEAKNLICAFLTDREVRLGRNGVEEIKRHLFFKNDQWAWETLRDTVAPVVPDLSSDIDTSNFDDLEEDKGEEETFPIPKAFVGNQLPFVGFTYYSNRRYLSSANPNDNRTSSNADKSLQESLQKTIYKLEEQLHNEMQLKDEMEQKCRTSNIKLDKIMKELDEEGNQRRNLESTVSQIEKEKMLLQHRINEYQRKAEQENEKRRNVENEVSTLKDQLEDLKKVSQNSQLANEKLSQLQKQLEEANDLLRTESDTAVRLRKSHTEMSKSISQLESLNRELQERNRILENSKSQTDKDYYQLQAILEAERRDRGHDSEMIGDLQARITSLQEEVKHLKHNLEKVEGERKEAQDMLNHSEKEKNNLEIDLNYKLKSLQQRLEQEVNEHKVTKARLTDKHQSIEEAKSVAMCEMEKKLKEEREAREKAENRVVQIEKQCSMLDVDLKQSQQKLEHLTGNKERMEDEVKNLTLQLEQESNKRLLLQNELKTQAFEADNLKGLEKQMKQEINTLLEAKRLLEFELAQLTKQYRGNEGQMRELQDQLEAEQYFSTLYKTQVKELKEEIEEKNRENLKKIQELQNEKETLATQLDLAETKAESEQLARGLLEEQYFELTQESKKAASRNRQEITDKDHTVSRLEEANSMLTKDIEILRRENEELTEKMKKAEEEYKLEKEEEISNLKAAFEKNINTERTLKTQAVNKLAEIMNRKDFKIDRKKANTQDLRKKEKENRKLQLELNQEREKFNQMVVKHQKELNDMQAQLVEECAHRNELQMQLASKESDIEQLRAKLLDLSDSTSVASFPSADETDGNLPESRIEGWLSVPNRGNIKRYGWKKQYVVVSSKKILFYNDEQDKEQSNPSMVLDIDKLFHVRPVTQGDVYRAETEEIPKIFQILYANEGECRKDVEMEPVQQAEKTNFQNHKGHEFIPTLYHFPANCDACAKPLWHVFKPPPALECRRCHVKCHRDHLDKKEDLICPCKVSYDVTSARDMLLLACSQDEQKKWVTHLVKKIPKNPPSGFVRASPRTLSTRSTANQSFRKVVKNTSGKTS
smiles,measurement,setting,value
Cc1cc(O)cc(C)c1/C=C/c1cncc(-c2nn[nH]n2)c1,inhibition,[1],3.79%
same,inhibition,[2],2.14%
same,inhibition,[3],2.11%
same,inhibition,[4],2.61%
same,inhibition,[5],3.08%
same,inhibition,[6],1.15%
same,inhibition,[7],4.04%
same,inhibition,[8],1.38%
same,inhibition,[9],4.65%
same,inhibition,[10],2.35%
same,inhibition,[11],4.1%
same,inhibition,[12],2.66%
same,inhibition,[13],4.77%
same,inhibition,[14],2.15%
same,inhibition,[15],4.8%
same,inhibition,[16],2.47%
same,inhibition,[17],3.8%
same,inhibition,[18],1.59%
same,inhibition,[19],1.75%
same,inhibition,[20],1.38%
